The source of these data is PubChem BioAssay (EPA / NIEHS).

Results filed as inconclusive are left out. Calls of active or inactive are those of the source. The calls were made as follows, unless noted: active = hit-call score of the fitted dose curve at least 0.9, where 1 is the maximum; inactive = score below 0.9.

For experiment [1], the target named is Retinoic acid receptor RXR-alpha (Homo sapiens) (UniProt P19793). Description: ATG_RXRa_TRANS: Attagene TRANS-FACTORIAL HepG2 Assay for human Retinoid X Receptor alpha (RXRa) (AID 2283012; active = hit-call score of the fitted dose curve at least 0.9, where 1 is the maximum). The gist of the method:
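Read-out: fluorescent reporter-transcript fragments quantified by capillary electrophoresis after RT-PCR. Transiently transfected HepG2 cells carrying GAL4-UAS reporters and NR-GAL4 chimeras were exposed to chemical for 24 h; activity scored as increase over DMSO.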

Experiment [2] addresses human Retinoid X Receptor beta (RXRb), RXRB (gene 6257) (UniProt P28702). Description: ATG_RXRb_TRANS: Attagene TRANS-FACTORIAL HepG2 Assay for human Retinoid X Receptor beta (RXRb) (AID 2283013; active = hit-call score of the fitted dose curve at least 0.9, where 1 is the maximum). An outline of the steps: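 Read-out: reporter mRNA induction via RT-PCR plus capillary electrophoresis fluorescence, analysed as signal increase relative to DMSO. Cells were human HepG2, transiently transfected with GAL4-UAS reporter constructs and chimeric receptor-Gal4 fusions, dosed for 24 h.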

For experiment [3], the target named is human Vitamin D Receptor (VDR), VDR (gene 7421) (UniProt P11473). Description: ATG_VDR_TRANS: Attagene TRANS-FACTORIAL HepG2 Assay for human Vitamin D Receptor (VDR) (AID 2283022; active = hit-call score of the fitted dose curve at least 0.9, where 1 is the maximum). The gist of the method:
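HepG2 cells were transiently transfected with GAL4-UAS reporter units and a chimeric VDR-Gal4 construct, then dosed for 24 hours. Reporter mRNA was quantified by RT-PCR, fluorescent labeling, HpaI digestion and capillary electrophoresis; gain of signal analysed vs DMSO.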

Experiment [4] concerns the target human Thyroid Receptor alpha (THRa1), THRA (gene 7067) (UniProt P10827). Description: ATG_THRa1_TRANS: Attagene TRANS-FACTORIAL HepG2 Assay for human Thyroid Receptor alpha (THRa1) (AID 2283014; active = hit-call score of the fitted dose curve at least 0.9, where 1 is the maximum). The gist of the method: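 HepG2 cells transiently transfected with chimeric NR-Gal4 and GAL4-UAS reporter units, dosed 24 h. Reporter mRNA quantified by RT-PCR, fluorescent labeling, HpaI digestion and capillary electrophoresis; gain-of-signal fit versus DMSO.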

Read-out in experiment [5]: E-selectin (Homo sapiens) (UniProt P16581)
Nature of the experiment: BSK_3C_Eselectin: BioMAP Diversity Plus: 3C Assay for Eselectin Biomarker Activity (AID 2283015). Conditions: primary human endothelial cells (HUVEC); actives raise or lower the signal. The gist of the method: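 Primary human umbilical vein endothelial cells (3C system), read 24 h after compound addition; E-selectin measured by ELISA. Bidirectional curve fitting against DMSO baseline; cytotoxicity by parallel SRB total-protein staining.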

Read-out in experiment [6]: Interleukin-1 alpha (IL1a), IL1A (gene 3552)
Nature of the experiment: BSK_BE3C_IL1a: BioMAP Diversity Plus: BE3C Assay for Interleukin-1 alpha (IL1a) Biomarker Activity (AID 2283016). The following applies: primary human bronchial epithelial cells; actives raise or lower the signal. An outline of the steps:
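ELISA read-out of IL-1a from human lung bronchial epithelial primary cells, 24 h post-dose. Gain or loss of signal fitted relative to DMSO negative control.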

Read-out in experiment [7]: Monocyte Chemoattractant Protein-1 (MCP1), CCL2 (gene 6347)
Nature of the experiment: BSK_4H_MCP1: BioMAP Diversity Plus: 4H Assay for Monocyte Chemoattractant Protein-1 (MCP1) Biomarker Activity (AID 2283018). Conditions: primary human endothelial cells (HUVEC); actives raise or lower the signal. An outline of the steps: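 HUVEC primary cells, 24 h post-dose, MCP-1 by ELISA. Gain or loss of signal fitted bidirectionally vs DMSO baseline. Cytotoxicity: SRB stain (0.1% after 10% TCA fixation), read 560 nm, parallel cultures.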

Read-out in experiment [8]: Interleukin-8 (IL8), CXCL8 (gene 3576)
Nature of the experiment: BSK_3C_IL8: BioMAP Diversity Plus: 3C Assay for Interleukin-8 (IL8) Biomarker Activity (AID 2283020). The following applies: primary human endothelial cells (HUVEC); actives raise or lower the signal. The gist of the method:
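HUVEC, 3C stimulation; 24 h compound exposure; IL-8 read by ELISA; gain or loss of signal fitted relative to DMSO control.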

Read-out in experiment [9]: Monokine induced gamma interferon (MIG), CXCL9 (gene 4283)
Description: BSK_3C_MIG: BioMAP Diversity Plus: 3C Assay for Monokine induced gamma interferon (MIG) Biomarker Activity (AID 2283021).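 As to AC50: MIG protein level measured by immunoassay in the treated endothelial cultures.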 The following applies: primary human endothelial cells (HUVEC); actives raise or lower the signal. An outline of the steps: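 HUVEC, 3C system; 24 h chemical exposure; MIG by ELISA; bidirectional fit vs DMSO baseline.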

Experiment [10] is described as follows: BSK_3C_SRB: Viability Assessment in the BioMAP Diversity Plus: 3C Assay (AID 2283023).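 Also: fitted both ways against DMSO so a hit may be signal rise or drop.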 Conditions: primary human endothelial cells (HUVEC). The gist of the method:
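Human umbilical vein endothelial cells in the 3C system, treated 24 h. Total protein measured by 0.1% sulforhodamine B staining after 10% TCA fixation, read at 560 nm; bidirectional fit versus DMSO.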

Read-out in experiment [11]: Matrix Metallopeptidase 1 (MMP1), MMP1 (gene 4312)
Description: BSK_BE3C_MMP1: BioMAP Diversity Plus: BE3C Assay for Matrix Metallopeptidase 1 (MMP1) Biomarker Activity (AID 2283024). The following applies: primary human bronchial epithelial cells; actives raise or lower the signal. An outline of the steps: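 ELISA read-out of MMP1 in human lung bronchial epithelial primary cultures, 24 h post-dose; bidirectional curve fit vs DMSO baseline, gain or loss of signal scored.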

A short description of experiment [12]: BSK_3C_Vis: BioMAP Diversity Plus: 3C Assay for Morphology Visualization (AID 2283025).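 Also: fitted both ways so gain or loss versus DMSO counts.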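 As to AC50: light microscopy image of cell morphology used as background control.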 The following applies: primary human endothelial cells (HUVEC). The gist of the method:
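HUVEC, 3C system; light microscopy of morphology at 24 h post-dose. Bidirectional fit vs DMSO baseline. Secondary readout, background-control function.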

Read-out in experiment [13]: Pselectin, SELP (gene 6403)
Nature of the experiment: BSK_4H_Pselectin: BioMAP Diversity Plus: 4H Assay for Pselectin Biomarker Activity (AID 2283026). The following applies: primary human endothelial cells (HUVEC); actives raise or lower the signal. An outline of the steps:
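HUVEC, 24 h chemical exposure; P-selectin read by ELISA. Bidirectional curve fit vs DMSO baseline; gain or loss of signal scored.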

The nature of experiment [14]: BSK_4H_SRB: Viability Assessment in the BioMAP Diversity Plus: 4H Assay (AID 2283027).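 Also: cells exposed to compound for 24 h before staining.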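 As to AC50: curves fitted both ways versus DMSO so AC50 may be loss or gain.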 Conditions: primary human endothelial cells (HUVEC). An outline of the steps:
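Cytotoxicity readout: sulforhodamine B (0.1%) staining of total protein after 10% TCA fixation, measured at 560 nm in human umbilical vein endothelium at 24 h. DMSO set the baseline; fitting was bidirectional.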

A short description of experiment [15]: BSK_BE3C_SRB: Viability Assessment in the BioMAP Diversity Plus: BE3C Assay (AID 2283028).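 As to AC50: fitted both ways so AC50 may mark signal gain or loss versus DMSO.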 Conditions: primary human bronchial epithelial cells. An outline of the steps:
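Human bronchial epithelial primary cells in confluent culture, 24 h after chemical dosing; total protein by 0.1% SRB staining after 10% TCA fixation, read at 560 nm. Bidirectional fitting versus DMSO baseline.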

Read-out in experiment [16]: Thrombomodulin, THBD (gene 7056)
Nature of the experiment: BSK_3C_Thrombomodulin: BioMAP Diversity Plus: 3C Assay for Thrombomodulin Biomarker Activity (AID 2283029). Conditions: primary human endothelial cells (HUVEC); actives raise or lower the signal. An outline of the steps: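 HUVEC, 3C conditions; compound 24 h; thrombomodulin by ELISA; bidirectional curve fit vs DMSO baseline; parallel SRB total-protein staining for cytotoxicity.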

Read-out in experiment [17]: Urokinase-type plasminogen activator receptor (uPAR), PLAUR (gene 5329)
Description: BSK_4H_uPAR: BioMAP Diversity Plus: 4H Assay for Urokinase-type plasminogen activator receptor (uPAR) Biomarker Activity (AID 2283030). Conditions: primary human endothelial cells (HUVEC); actives raise or lower the signal. An outline of the steps: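 Human umbilical vein endothelial cells in the 4H system, 24 h after chemical dosing. Cell-surface uPAR measured by ELISA, fitted in both directions versus DMSO; cytotoxicity checked by SRB total protein in parallel cultures.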

Read-out in experiment [18]: Human Leukocyte Antigen - DR isotype (HLADR), HLA-DRA (gene 3122)
Nature of the experiment: BSK_3C_HLADR: BioMAP Diversity Plus: 3C Assay for Human Leukocyte Antigen - DR isotype (HLADR) Biomarker Activity (AID 2283019). Conditions: primary human endothelial cells (HUVEC); actives raise or lower the signal. The gist of the method:
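HUVEC monoculture, HLA-DR measured by ELISA 24 h after chemical dosing. Fitted bidirectionally against DMSO baseline; parallel SRB staining assessed cytotoxicity, with 3C proliferation read by SRB at 48 h.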

E-selectin (Homo sapiens), sequence (P16581 whole entry, looked up): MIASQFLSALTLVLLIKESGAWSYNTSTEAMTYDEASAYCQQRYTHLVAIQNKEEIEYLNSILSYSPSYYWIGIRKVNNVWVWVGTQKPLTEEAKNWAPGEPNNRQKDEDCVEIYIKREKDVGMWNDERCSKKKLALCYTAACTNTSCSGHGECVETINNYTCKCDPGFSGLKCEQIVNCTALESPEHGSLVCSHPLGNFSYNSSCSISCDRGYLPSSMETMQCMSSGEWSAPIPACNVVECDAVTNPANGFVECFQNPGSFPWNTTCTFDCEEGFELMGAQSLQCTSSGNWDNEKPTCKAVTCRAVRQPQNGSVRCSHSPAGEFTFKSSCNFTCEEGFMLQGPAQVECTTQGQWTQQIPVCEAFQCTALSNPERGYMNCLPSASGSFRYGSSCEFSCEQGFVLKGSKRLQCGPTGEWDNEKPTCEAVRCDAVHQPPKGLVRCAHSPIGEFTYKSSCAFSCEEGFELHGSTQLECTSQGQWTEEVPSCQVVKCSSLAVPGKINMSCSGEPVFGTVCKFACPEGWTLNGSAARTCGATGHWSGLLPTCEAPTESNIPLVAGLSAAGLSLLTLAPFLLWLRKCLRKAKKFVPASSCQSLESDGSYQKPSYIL
human Retinoid X Receptor beta (RXRb), RXRB (gene 6257), sequence (P28702 whole entry, looked up, the tested form may be a part): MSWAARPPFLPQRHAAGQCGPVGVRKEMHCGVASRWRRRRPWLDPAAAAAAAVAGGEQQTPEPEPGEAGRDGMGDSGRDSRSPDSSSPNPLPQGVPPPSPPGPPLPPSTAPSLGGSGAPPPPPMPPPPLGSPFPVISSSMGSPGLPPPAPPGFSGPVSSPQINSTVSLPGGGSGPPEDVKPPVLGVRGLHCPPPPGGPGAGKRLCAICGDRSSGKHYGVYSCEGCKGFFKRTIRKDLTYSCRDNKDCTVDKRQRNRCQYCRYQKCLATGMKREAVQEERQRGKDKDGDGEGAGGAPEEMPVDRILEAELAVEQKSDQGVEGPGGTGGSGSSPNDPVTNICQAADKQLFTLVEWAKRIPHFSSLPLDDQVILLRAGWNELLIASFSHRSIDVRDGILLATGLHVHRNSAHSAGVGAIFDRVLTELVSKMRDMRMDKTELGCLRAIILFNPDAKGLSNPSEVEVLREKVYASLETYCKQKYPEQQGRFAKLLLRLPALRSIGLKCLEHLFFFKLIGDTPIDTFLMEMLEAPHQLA
human Thyroid Receptor alpha (THRa1), THRA (gene 7067), sequence (P10827 whole entry, looked up, the tested form may be a part): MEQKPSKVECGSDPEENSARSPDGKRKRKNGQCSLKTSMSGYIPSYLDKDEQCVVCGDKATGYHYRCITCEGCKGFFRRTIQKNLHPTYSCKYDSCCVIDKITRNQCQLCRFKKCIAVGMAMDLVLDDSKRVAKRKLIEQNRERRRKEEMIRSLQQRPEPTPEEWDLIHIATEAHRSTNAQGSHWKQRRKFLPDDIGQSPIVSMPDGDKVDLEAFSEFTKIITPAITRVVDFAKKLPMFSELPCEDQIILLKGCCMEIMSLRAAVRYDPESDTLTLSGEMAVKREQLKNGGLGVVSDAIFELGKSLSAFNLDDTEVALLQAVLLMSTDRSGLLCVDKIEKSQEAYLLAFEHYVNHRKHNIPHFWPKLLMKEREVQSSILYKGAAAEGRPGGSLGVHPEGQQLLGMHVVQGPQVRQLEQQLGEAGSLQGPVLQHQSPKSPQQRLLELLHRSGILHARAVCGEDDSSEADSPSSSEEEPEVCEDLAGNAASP
Retinoic acid receptor RXR-alpha (Homo sapiens), sequence (P19793 whole entry, looked up, the tested form may be a part): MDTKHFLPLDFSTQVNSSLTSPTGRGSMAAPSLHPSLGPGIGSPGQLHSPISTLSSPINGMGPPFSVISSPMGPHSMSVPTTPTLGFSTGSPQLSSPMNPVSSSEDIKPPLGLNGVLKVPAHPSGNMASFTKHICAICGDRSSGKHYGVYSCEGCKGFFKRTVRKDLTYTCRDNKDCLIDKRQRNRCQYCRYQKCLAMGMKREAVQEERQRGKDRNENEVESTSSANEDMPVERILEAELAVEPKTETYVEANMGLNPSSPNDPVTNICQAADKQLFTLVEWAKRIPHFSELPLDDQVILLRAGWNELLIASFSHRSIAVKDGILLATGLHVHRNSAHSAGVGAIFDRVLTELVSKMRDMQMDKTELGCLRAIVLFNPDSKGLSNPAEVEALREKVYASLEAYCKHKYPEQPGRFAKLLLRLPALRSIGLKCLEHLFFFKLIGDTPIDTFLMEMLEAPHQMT
human Vitamin D Receptor (VDR), VDR (gene 7421), sequence (P11473 whole entry, looked up, the tested form may be a part): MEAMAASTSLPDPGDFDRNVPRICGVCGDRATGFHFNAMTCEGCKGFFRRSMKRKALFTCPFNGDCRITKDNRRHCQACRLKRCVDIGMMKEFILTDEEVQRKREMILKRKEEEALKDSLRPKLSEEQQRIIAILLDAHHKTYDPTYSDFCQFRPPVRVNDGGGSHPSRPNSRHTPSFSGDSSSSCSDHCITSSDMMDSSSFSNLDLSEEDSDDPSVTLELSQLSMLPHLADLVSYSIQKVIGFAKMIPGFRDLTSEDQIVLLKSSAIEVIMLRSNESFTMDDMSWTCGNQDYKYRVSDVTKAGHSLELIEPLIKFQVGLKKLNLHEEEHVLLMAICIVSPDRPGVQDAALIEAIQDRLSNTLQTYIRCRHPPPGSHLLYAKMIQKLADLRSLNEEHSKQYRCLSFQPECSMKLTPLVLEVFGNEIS

As for `CCCCCCCCBr`, the compound was classed as inactive in experiment [1], in experiment [2] and in [3].

As to `C=CCc1ccccc1O`, the call in experiment [1] and in [2] was inactive.

The AC50 is the concentration giving half of the maximal activity seen. As to `O=C(O)C1(c2ccc3c(c2)OC[C@H](Cc2ccc(-c4ccccc4)cc2)[C@H]3O)CCCC1`, the compound was called inactive in [1], in experiment [2], in experiment [4], in [3], in experiment [12] and in experiment [16]. Besides, the outcome in experiment [17] was inactive. For the same compound, the AC50 is 24.9 µM (active) in experiment [5]; 15.3 µM (active) in [6]; 20 µM (active) in experiment [7]; 29.9 µM (active) in [8]; 35.7 µM (active) in experiment [9]; 28 µM (active) in experiment [10]. The half-maximal activity concentration (AC50) is 31.7 µM (active) in [11], 27.1 µM (active) in [13], 20 µM (active) in [14] and 26.2 µM (active) in [15].

For `O=[N+]([O-])c1ccccc1O`, the call in experiment [1] and in experiment [2] was inactive.

Regarding `CCOCn1c(-c2ccc(Cl)cc2)c(C#N)c(Br)c1C(F)(F)F`, the call in [1], in experiment [2], in experiment [4] and in experiment [3] was inactive.

Regarding `Oc1c(Br)cc(Br)cc1Br`, the compound was classed as inactive in experiment [1], in experiment [2], in experiment [6], in experiment [7], in experiment [8] and in [9]. Also, the result in experiment [11], in [12], in experiment [16] and in [17] was inactive. The concentration at half-maximal activity (AC50) in experiment [5] was 27.2 µM (active); in experiment [18], 34.3 µM (active); in [10] it was 35.5 µM (active); in experiment [14], 29.5 µM (active).

`CCOP(=S)(OCC)OP(=S)(OCC)OCC`: the call in experiment [1], in experiment [6], in [8], in experiment [9], in experiment [11] and in experiment [15] was inactive. Besides, in [16], the outcome was inactive. For the same compound, the half-maximal activity concentration (AC50) was 50.2 µM (active) in [2]; 32.1 µM (active) in [5]; 33.5 µM (active) in experiment [7]; 26.6 µM (active) in [10]; 37.5 µM (active) in [12]; 31.2 µM (active) in experiment [13]. For the same compound, the half-maximal activity concentration (AC50) was 20 µM (active) in [14] and 32.3 µM (active) in experiment [17].

As for `CCOC(=O)CCN(SN(C)C(=O)Oc1cccc2c1OC(C)(C)C2)C(C)C`, the outcome in experiment [1], in experiment [6], in experiment [9], in [10], in experiment [11] and in experiment [14] was inactive. For the same compound, the outcome in [15], in experiment [16] and in experiment [17] was inactive. The concentration at half-maximal activity (AC50) in experiment [2] is 37.8 µM (active); in experiment [5], 20 µM (active); in experiment [7], 31.6 µM (active); in experiment [8], 3.97 µM (active); in experiment [12], 20 µM (active); in experiment [13] it was 23.2 µM (active).

As to `Cc1ccccc1OP(=O)(Oc1ccccc1C)Oc1ccccc1C`, the compound was called inactive in experiment [1], in [2], in experiment [4], in experiment [9] and in experiment [16]. In addition, the AC50 in experiment [5] is 5.43 µM (active); in [6] it was 10.7 µM (active); in experiment [7], 6.27 µM (active); in experiment [8], 5.37 µM (active); in experiment [10], 6.89 µM (active); in experiment [11], 5.4 µM (active). The concentration at half-maximal activity (AC50) is 12.5 µM (active) in [12]; 8.88 µM (active) in [13]; 15.2 µM (active) in experiment [14]; 16 µM (active) in [15]; 11.7 µM (active) in experiment [17].
